# Activity calls are given as the source filed them. Unless noted, how the calls were made is not given here.
# Legend:
# [1] = resazurin metabolic signal in HepG2 cells – cell-based, resazurin fluorescence, 24 h, PK04 Diversity Set, profiling panel (AID 1172); settings: HepG2 viability, higher = more signal
# [2] = budding yeast growth changes without added modifier – OD600, strain BY4716, 24 h, basal condition, primary screen (AID 1173); settings: S. cerevisiae BY4716 growth, OD600, 24 h; higher = more signal, called active from +8 up or from −8 down
# [3] = viability profiling in MM1S myeloma cells – cell-based, resazurin fluorescence, basal, 24 h, PK04 Diversity Set, profiling panel (AID 1174); settings: higher = more signal, called active from +8 up or from −8 down;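 further: MM1S multiple myeloma cell line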
# [4] = biological target: Dihydroorotate dehydrogenase (quinone), mitochondrial (Plasmodium falciparum (isolate 3D7)) (UniProt Q08210); experiment: inhibition of P. falciparum DHODH – biochemical, C-terminal His tag, absorbance 600 nm, primary screen (AID 1175); settings: PfDHODH enzyme, DCIP absorbance 600 nm; higher = more signal, called active from +8 up or from −8 down;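 further: recombinant parasite enzyme with a five histidine tag at its C terminus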
# Chain of Dihydroorotate dehydrogenase (quinone), mitochondrial (Plasmodium falciparum (isolate 3D7)) (Q08210 whole entry, looked up): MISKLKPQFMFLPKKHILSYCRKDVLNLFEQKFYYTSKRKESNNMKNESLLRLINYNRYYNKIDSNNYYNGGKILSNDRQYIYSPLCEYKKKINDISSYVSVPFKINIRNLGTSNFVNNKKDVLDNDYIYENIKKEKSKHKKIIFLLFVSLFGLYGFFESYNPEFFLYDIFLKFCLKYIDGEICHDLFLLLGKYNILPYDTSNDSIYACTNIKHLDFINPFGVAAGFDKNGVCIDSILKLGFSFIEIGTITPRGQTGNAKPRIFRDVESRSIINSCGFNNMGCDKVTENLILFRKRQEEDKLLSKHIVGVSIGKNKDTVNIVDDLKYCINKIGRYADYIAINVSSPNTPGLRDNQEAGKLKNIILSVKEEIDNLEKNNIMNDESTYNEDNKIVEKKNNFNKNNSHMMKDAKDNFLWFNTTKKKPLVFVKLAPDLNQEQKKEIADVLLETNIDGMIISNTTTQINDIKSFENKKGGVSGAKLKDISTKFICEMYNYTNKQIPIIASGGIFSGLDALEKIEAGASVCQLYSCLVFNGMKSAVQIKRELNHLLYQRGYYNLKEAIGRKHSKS
# [5] = inhibition of PAO1 biofilm formation – strain PAO1, LB-PBS medium, absorbance 600 nm, primary screen (AID 1176); settings: P. aeruginosa PAO1 growth/biofilm, A600, 12 h; higher = more signal
# [6] = growth modulation of vineyard yeast isolate – strain RM11-1a, OD600, basal, 24 h, primary screen (AID 1177);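 further: cultures grown under basal conditions with no added stressor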; settings: S. cerevisiae RM11-1a growth, OD600, 24 h; higher = more signal, called active from +8 up or from −8 down
# [7] = growth of efflux-deficient E. coli DRC39 – strain DRC39, OD650, 24 h, E. coli filamentation inducers, primary screen (AID 1178);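 further: growth measured as culture turbidity by optical density at 650 nm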; settings: E. coli DRC39 acrAB, higher = more signal, called active from +8 up or from −8 down
# [8] = growth of efflux-deficient E. coli DRC39 – strain DRC39, OD650, 48 h, E. coli filamentation inducers, primary screen (AID 1179);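 further: screen aims at cell division blockers that make cells filament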; settings: E. coli DRC39 delta-acrAB growth, higher = more signal, called active from +8 up or from −8 down
# [9] = viability profiling in RPMI8226 myeloma cells – cell-based, resazurin fluorescence, basal, 24 h, PK04 Diversity Set, profiling panel (AID 1180); settings: higher = more signal;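 further: RPMI8826 multiple myeloma cell line at 5000 cells per well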
# [10] = biological target: E3 ubiquitin-protein ligase XIAP (Homo sapiens) (UniProt P98170); experiment: small molecules binding XIAP protein – biophysical, small-molecule microarray, fluorescence 635 nm, primary screen (AID 1181); settings: higher = more signal;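 further: score merges 667 nm emission and signal to noise over triplicate slides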
# Chain of E3 ubiquitin-protein ligase XIAP (Homo sapiens) (P98170 whole entry, looked up, the tested form may be a part): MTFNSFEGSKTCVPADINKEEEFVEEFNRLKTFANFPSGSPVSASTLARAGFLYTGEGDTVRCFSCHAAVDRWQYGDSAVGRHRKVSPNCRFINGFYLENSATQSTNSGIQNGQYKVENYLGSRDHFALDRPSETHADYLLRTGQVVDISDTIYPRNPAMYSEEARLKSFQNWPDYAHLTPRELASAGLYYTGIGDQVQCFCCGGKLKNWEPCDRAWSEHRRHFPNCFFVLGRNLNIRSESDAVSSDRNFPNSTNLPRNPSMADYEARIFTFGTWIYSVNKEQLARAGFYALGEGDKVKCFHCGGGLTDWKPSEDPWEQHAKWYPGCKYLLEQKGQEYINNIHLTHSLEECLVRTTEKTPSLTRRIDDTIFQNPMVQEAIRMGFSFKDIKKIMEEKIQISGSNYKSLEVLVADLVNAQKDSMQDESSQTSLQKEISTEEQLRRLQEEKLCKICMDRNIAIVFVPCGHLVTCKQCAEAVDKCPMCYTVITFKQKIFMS
# [11] = tested on: XIP peptide (Xip251-270) binding; experiment: XIP fragment 251-270 binding compounds – biochemical, small-molecule microarray, fluorescence 635/667 nm, 0.1 µg/mL protein, primary screen (AID 1182); settings: fluorescent protein binding, 635 nm, higher = more signal, called active from +8 up or from −8 down
# XIP peptide (Xip251-270) = experiment: compounds binding XIP fragment 251-270 – biochemical, small-molecule microarray, fluorescence 635/667 nm, 0.5 µg/mL protein, primary screen (AID 1183); settings: fluorescence 635 nm, higher = more signal
# [12] = blood-stage malaria parasite viability loss – strain 3D7, DAPI fluorescence, 100 nL, primary screen (AID 1184);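 further: parasites grown inside human red blood cells in medium with human serum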; settings: P. falciparum 3D7 growth, 3 d, higher = more signal
# [13] = biological target: Homeobox protein Hox-A13 (Mus musculus) (UniProt Q62424); experiment: disruptors of Hoxa13 oligonucleotide interaction – biochemical, fluorescence polarization, labeled oligonucleotide, primary screen (AID 1185); settings: Hoxa13:DNA binding, 15 min, higher = more signal, called active from +8 up or from −8 down
# Chain of Homeobox protein Hox-A13 (Mus musculus) (Q62424 whole entry, looked up): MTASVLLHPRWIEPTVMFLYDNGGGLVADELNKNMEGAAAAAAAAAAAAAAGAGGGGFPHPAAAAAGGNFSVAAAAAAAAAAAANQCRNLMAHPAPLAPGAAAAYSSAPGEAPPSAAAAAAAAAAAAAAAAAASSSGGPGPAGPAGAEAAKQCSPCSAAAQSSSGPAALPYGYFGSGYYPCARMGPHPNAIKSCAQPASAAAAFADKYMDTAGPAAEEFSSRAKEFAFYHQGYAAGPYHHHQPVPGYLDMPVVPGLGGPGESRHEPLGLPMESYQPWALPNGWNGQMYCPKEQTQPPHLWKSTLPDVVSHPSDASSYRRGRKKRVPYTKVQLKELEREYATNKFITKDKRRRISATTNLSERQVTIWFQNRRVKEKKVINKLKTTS
# [14] = blockers of DNA damage checkpoint Chk1 activation – imaging, HeLa, hydroxyurea, phospho-Chk1 antibody, percent positive cells, primary screen (AID 1186); settings: hydroxyurea-induced phospho-Chk1 immunofluorescence imaging, higher = more signal
# [15] = blockers of DNA damage checkpoint Chk1 activation – imaging, HeLa, hydroxyurea, phospho-Chk1 nuclear intensity, primary screen (AID 1187); settings: hydroxyurea-induced phospho-Chk1 immunofluorescence imaging, higher = more signal
SMILES,z-score [1],z-score [2],z-score [3],composite z-score [4],z-score [5],z-score [6],z-score [7],z-score [8],z-score [9],composite z-score [10],composite z-score [11],composite z-score (XIP peptide (Xip251-270)),z-score [12],z-score [13],z-score [14],z-score [15]
CO[C@H]1COC(=O)[C@H](C)NC(=O)[C@@H](C)COC(=O)CC=C[C@@H]1C,-0.279,-0.518 (inactive),0.0346 (inactive),-0.0114 (inactive),-0.443 (inactive),-0.477 (inactive),0.327 (inactive),1.3 (inactive),0.0991,0.0593,0.166 (inactive),0.518,0.336,-0.467 (inactive),–,–
CCOC(=O)[C@H](Cc1ccccc1)NC(=O)CCC1CC(OC(=O)NCc2ccc3c(c2)OCO3)CC2(CCCC(COC(=O)NCc3cccc(C(F)(F)F)c3)O2)O1 (stereo partly specified),-0.302,-1.17 (inactive),1.12 (inactive),-2.76 (inactive),-0.813 (inactive),0.234 (inactive),-1.21 (inactive),-0.793 (inactive),0.352,0.309,0.19 (inactive),0.109,-2.01,-0.531 (inactive),–,–
COC(=O)C1=C(C)[C@@H](O)[C@@H](C)[C@H](c2c(OC)c(OC)c(C)c(OC)c2OC)O1,-0.359,-0.195 (inactive),-0.46 (inactive),-0.218 (inactive),0.368 (inactive),0.0467 (inactive),0.0595 (inactive),-0.0569 (inactive),-0.529,0.0101,-0.252 (inactive),0.562,-0.717,-0.388 (inactive),–,–
CC(CCC(=O)OC[C@H]1O[C@H](C#Cc2ccccc2)C=C[C@@H]1Oc1ccc(C)cc1)=NO[C@@H](C)c1cn([C@H](CO)Cc2ccccc2)nn1,0.0474,0.542 (inactive),0.925 (inactive),-2.15 (inactive),-0.786 (inactive),-0.0398 (inactive),-0.26 (inactive),-1.24 (inactive),0.911,-0.338,0.692 (inactive),0.54,-1.02,-2.38 (inactive),–,–
COC(=O)CC=C[C@@H](C)[C@@H](C=NO[C@@H](C)c1cc(-c2c(C)cc(C)cc2C)no1)OC,-0.295,-0.408 (inactive),-0.656 (inactive),-2.58 (inactive),-0.728 (inactive),-0.357 (inactive),-0.716 (inactive),-2.26 (inactive),0.197,-0.124,0.0164 (inactive),-0.293,-1.12,-3.69 (inactive),–,–
COC(=O)C1=C(C)N(Cc2ccccc2)[C@]23O[C@](C(=O)OC)(C(=O)N2[C@@H]1c1ccccc1)[C@H]1CCOC(=O)[C@H]13,0.338,0.424 (inactive),0.444 (inactive),1.01 (inactive),-0.765 (inactive),1.55 (inactive),0.0676 (inactive),-0.164 (inactive),0.732,0.0896,0.303 (inactive),-0.202,-0.303,-4.7 (inactive),–,–
CCOC(=O)[C@H](CC(C)C)NC(=O)CCC1CC(OC(=O)NCc2cccc3ccccc23)CC2(CCCC(COC(=O)NCCc3ccccc3OC)O2)O1 (stereo partly specified),0.563,-0.581 (inactive),0.072 (inactive),-0.987 (inactive),0.684 (inactive),-0.0922 (inactive),-0.436 (inactive),-0.141 (inactive),-0.31,-0.134,1.05 (inactive),0.623,-1.83,-3.13 (inactive),–,–
C[C@H](c1ccccc1)N1C(=O)[C@H]2[C@H]3[C@H](O)[C@H](O)CC(=O)[C@@H]3CC[C@H]2C1=O,-0.353,0.205 (inactive),-0.486 (inactive),-0.303 (inactive),0.544 (inactive),-0.897 (inactive),-0.159 (inactive),-0.0569 (inactive),-0.523,-0.0826,0.0518 (inactive),0.771,0.0307,-1.84 (inactive),–,–
CCOC(=O)[C@H](Cc1ccccc1)NC(=O)CCC1CC(OC(=O)NCc2ccc3c(c2)OCO3)CC2(CCCC(COC(=O)NCC3CCCCC3)O2)O1 (stereo partly specified),1.19,-0.653 (inactive),0.625 (inactive),-0.0475 (inactive),-0.695 (inactive),0.104 (inactive),0.0066 (inactive),0.216 (inactive),0.419,0.257,-0.292 (inactive),0.646,-1.96,-2.6 (inactive),–,–
CCCNC(=O)OC[C@H]1O[C@H](CCON=C2[C@H]3CCn4c(=O)n(-c5ccccc5)c(=O)n4[C@H]3[C@H](O)[C@@H]3O[C@H]23)C=C[C@@H]1Oc1ccc(OC)cc1,-0.633,-0.521 (inactive),-1.52 (inactive),0.017 (inactive),0.0767 (inactive),0.12 (inactive),0.621 (inactive),1.13 (inactive),-2.05,-0.2,0.118 (inactive),0.592,-1.01,-6.53 (inactive),–,–
COC(=O)[C@H]1COC(c2ccc(OCCCO)cc2)=N1,-0.652,-0.928 (inactive),0.107 (inactive),0.335 (inactive),0.149 (inactive),-0.286 (inactive),0.057 (inactive),-0.645 (inactive),0.492,-0.103,0.239 (inactive),0.871,-0.264,-3.56 (inactive),0.101 (inactive),-0.388 (inactive)
CCOC(=O)CCN1C(=O)[C@H]2[C@H]3[C@H](O)C=CC(=O)[C@@H]3CC[C@H]2C1=O,-0.0089,0.454 (inactive),0.606 (inactive),0.231 (inactive),0.0942 (inactive),0.713 (inactive),0.446 (inactive),-0.689 (inactive),0.353,0.0356,0.58 (inactive),0.0156,-0.0439,-0.525 (inactive),–,–
O=C1[C@H]2[C@H]3[C@H](O)[C@H](O)CC(=NOC[C@@H](O)COCc4ccco4)[C@H]3CC[C@H]2C(=O)N1Cc1ccc2c(c1)OCO2,0.102,0.684 (inactive),-0.293 (inactive),-0.566 (inactive),-0.85 (inactive),0.0885 (inactive),0.786 (inactive),1.11 (inactive),0.263,0.0049,0.525 (inactive),0.127,0.436,-0.743 (inactive),–,–
COc1ccc(O[C@@H]2[C@H](O)CO[C@H]2C=CC#Cc2ccccc2)cc1,0.0873,-0.274 (inactive),-0.107 (inactive),0.18 (inactive),0.578 (inactive),0.905 (inactive),-0.01 (inactive),-0.812 (inactive),0.268,0.116,-0.0908 (inactive),0.799,-0.456,-3.09 (inactive),–,–
C[C@H]1Cc2c(-c3ccccc3)nc3c(c2CO1)CN(CCOc1ccccc1)CC3,-0.33,-1.97 (inactive),0.0723 (inactive),-0.0439 (inactive),1.17 (inactive),0.671 (inactive),1.67 (inactive),-0.176 (inactive),0.678,-0.0599,0.15 (inactive),0.771,1.18,-5.41 (inactive),–,–
CCN1C(=O)[C@H]2[C@H]3[C@H](O)[C@H](O)CC(=NOC[C@@H](C)[C@H](OCc4ccccc4)C(C)C)[C@@H]3CC[C@H]2C1=O,-0.725,-4.63 (inactive),-0.959 (inactive),-0.613 (inactive),0.0525 (inactive),-0.134 (inactive),1.03 (inactive),0.992 (inactive),-0.989,-0.0599,0.185 (inactive),0.757,0.605,-6.43 (inactive),–,–
O=C1C[C@@H](O)[C@@H](O)[C@@H]2[C@@H]3C(=O)N(Cc4ccc5c(c4)OCO5)C(=O)[C@@H]3CC[C@@H]12,0.227,0.189 (inactive),-0.0728 (inactive),0.745 (inactive),-0.131 (inactive),0.258 (inactive),0.0081 (inactive),0.0272 (inactive),-0.707,0.0908,0.0648 (inactive),0.353,-0.522,-0.682 (inactive),–,–
COc1cccc([C@@H]2Oc3ccc(Br)cc3C(=O)[C@H]2O)c1,-0.41,-14.5 (active),-1.99 (inactive),-0.071 (inactive),-0.0782 (inactive),-0.361 (inactive),0.255 (inactive),0.139 (inactive),-1.02,-0.391,2.46 (inactive),0.181,0.988,-1.54 (inactive),–,–
CC(CCC(=O)OC[C@H]1O[C@H](C#Cc2ccccc2)C=C[C@@H]1Oc1ccc(C)cc1)=NOC[C@@H](O)COCc1ccco1,-0.501,0.384 (inactive),-1.39 (inactive),-1.24 (inactive),0.277 (inactive),-0.0703 (inactive),0.564 (inactive),0.895 (inactive),0.131,-0.0454,-0.729 (inactive),-0.205,0.177,-3.65 (inactive),–,–
COc1ccc(COC(=O)NN=C2C[C@@H](O)[C@@H](O)[C@@H]3[C@@H]4C(=O)N(Cc5ccc6c(c5)OCO6)C(=O)[C@@H]4CC[C@@H]23)cc1,0.466,-0.839 (inactive),0.401 (inactive),-1.68 (inactive),2.55 (inactive),-1.83 (inactive),-0.459 (inactive),-0.279 (inactive),1.24,-0.0792,0.361 (inactive),-0.239,0.142,0.284 (inactive),–,–
CCCNC(=O)OC[C@H]1O[C@H](CCON=C[C@@H](OC)[C@H](C)C=CCC(=O)OC)C=C[C@@H]1Oc1ccc(OC)cc1,0.173,0.746 (inactive),0.345 (inactive),0.329 (inactive),-0.537 (inactive),0.198 (inactive),0.356 (inactive),0.138 (inactive),1.95,-0.0361,0.228 (inactive),0.162,0.232,-5.88 (inactive),–,–

# Source: PubChem BioAssay
